Drawing on ChEMBL document CHEMBL4513216, “Probing the Open Global Health Chemical Diversity Library for Multistage-Active Starting Points for Next-Generation Antimalarials” (ACS Infect Dis, 2020), this text covers INHIBITION for 53 molecules.

In all, about 65,000 compounds went through this assay and about 2,100 (3.2%) showed an effect of 50% or more. The median lay at about -52%. Many of the other results were omitted from the sample, so strong results are more common in it than they were.

For this assay, the system named is Plasmodium falciparum. Briefly: Screen against P. falciparum Asexual Blood Stage (ABS), at 5uM. The assay is classed as functional, Dd2. The settings on record: tested at 5 uM.
As to `c1cnc(N2CCOC3(CCN(CC4CCCCC4)CC3)C2)nc1`, the INHIBITION came out at 57.2%.

Take `Cc1cc(-c2nccs2)nc(C2CCN(Cc3ccncc3)CC2)n1`: the INHIBITION is -25.9%.

`CCc1ncc(CN2C[C@@H]3C[C@@H](O)CN3C[C@@H]2Cc2ccccc2)cn1`: the INHIBITION is reported as -55%.

`Cc1ccc(S(=O)(=O)N2CCC(S(C)(=O)=O)CC2)cc1C`: the INHIBITION is recorded as -1.8%.

As for `Cc1ccccc1N1CC2(CCN(c3nncs3)C2)CC1=O` (stereo not drawn), the INHIBITION is -152%.

For the molecule `COCC(=O)N1CCC(C(=O)c2cc(C)cnc2N)CC1`, the INHIBITION was -65.6%.

For the molecule `Cc1cccc(Nc2cc(C3CCCN(CC(N)=O)C3)ccn2)n1` (stereo not drawn), the INHIBITION is -10.4%.

Consider `CCN1CCC2(CC1)CC(COC)N(Cc1csc(C)n1)C2` (stereo not drawn), for which the INHIBITION is listed as -19.2%.

As to `Cc1cccc(COc2ccc(C(C)N)cc2)c1` (stereo not drawn), the INHIBITION came to 8.28%.

`Cn1cc(CN2CCCC(c3nccnc3-c3cccc(F)c3)C2)cn1` (stereo not drawn): the INHIBITION stood at -45.2%.

Consider `CS(=O)(=O)CCC(=O)N1C[C@H]2CC[C@@H](C1)N(Cc1ccccc1)C2=O`, for which the INHIBITION is -72.6%.

For `CC(C)(C)n1ncc2c(=O)[nH]c(N3CCC4(CCCCC4)C3)nc21`, the INHIBITION is 52.6%.

Regarding `COc1cc(-c2ccc(F)c3c2OC(CN)C3)cc(OC)c1OC` (stereo not drawn), the INHIBITION is on record as -12.8%.

As to `CC(C)[C@@H]1CN(CCOc2ccccc2)C[C@H]1NS(=O)(=O)N(C)C`, the INHIBITION stood at 40.3%.

`COc1nn(C)c2c1CCCN(C(=O)c1ccc3ccccc3n1)C2`: the INHIBITION is given as -94.4%.

For `CCC1(CC)Cc2ccccc2-c2nc(NCCO)[nH]c(=O)c21`, the INHIBITION is listed as 1.11%.

As for `CC(CNC(=O)c1cnc[nH]1)Oc1ccccc1Br` (stereo not drawn), the INHIBITION amounted to -61.4%.

With `O=C1NCc2ccccc2CC12CCCN(CCCc1ccccc1)C2` (stereo not drawn), the INHIBITION is 39.2%.

As to `CCN(Cc1cc(Cl)ccc1OC)Cc1nccn1C`, the INHIBITION amounted to 67.2%.

Turning to `COCCN1CCC(NC(=O)Nc2cccc(F)c2)C1` (stereo not drawn), the INHIBITION is reported as -54.6%.

As for `O=C(O)c1nnn(-c2cccc(C(F)(F)F)c2)c1-c1ccncc1`, the INHIBITION came out at -16.4%.

Turning to `COCC(=O)N1CCCC(c2cc(C(F)F)n3ncnc3n2)C1` (stereo not drawn), the INHIBITION worked out at 10.4%.

Regarding `CCS(=O)(=O)N[C@H]1CN(Cc2noc(COC)n2)C[C@@H]1C1CC1`, the INHIBITION is on record as -96.2%.

As to `CC(C(=O)N1CCc2sccc2C1)N1CCCN(C2CC2)CC1` (stereo not drawn), the INHIBITION stood at 22.7%.

For the molecule `O=C1N(Cc2cccnc2)CCC12CCCN(c1ncccn1)C2` (stereo not drawn), the INHIBITION is reported as -123%.

For the molecule `N#CCCN(C(=O)CN1CCCC1c1ccsc1)c1ccccc1` (stereo not drawn), the INHIBITION was 1.81%.

Regarding `Cc1ccc(CN2Cc3nccn3CC(CN(C)C)C2)s1` (stereo not drawn), the INHIBITION was -47.7%.

For the molecule `Cc1ccc(CNCc2ccc(N3CCC(CO)CC3)nc2)c(C)c1`, the INHIBITION came to -47.4%.

On to `CC(=O)c1cc(CN2CCCC2c2nc3ccc(C)cc3[nH]2)cs1` (stereo not drawn), for which the INHIBITION is on record as 50.3%.

As for `Cn1ccnc1CNC[C@H]1Cn2cc(-c3ccccc3)nc2CO1`, the INHIBITION was 56.4%.

Consider `O=C1CC(c2cccnc2)c2c(sc3c2CCCC3)N1` (stereo not drawn), for which the INHIBITION is 29.8%.

Regarding `CCn1ncnc1CN1CCc2[nH]cnc2C1Cc1ccccc1` (stereo not drawn), the INHIBITION is -61.6%.

On to `COCCn1c2c(ccc1=O)CC(NCc1cnn(C)c1)CC2` (stereo not drawn), for which the INHIBITION stood at -23.6%.

On to `CCOc1ccccc1C1CCCN1` (stereo not drawn), for which the INHIBITION is -8.92%.

For `Cc1cc(C)cc(C(=O)Nc2cccc(CN3CCCC3C(N)=O)c2)c1` (stereo not drawn), the INHIBITION is given as -76.3%.

Consider `O=C(C(CNCc1ccccn1)c1ccccc1)N1CCOCC1` (stereo not drawn), for which the INHIBITION is given as -29.2%.

Consider `CCc1ccccc1Nc1noc2c1CN(C(=O)C1CCCO1)CC2` (stereo not drawn), for which the INHIBITION is given as 68.6%.

Turning to `Cc1cnn(CCNCC(O)COc2cc(Cl)ccc2Cl)c1` (stereo not drawn), the INHIBITION is on record as 58%.

For `Cc1ncsc1CN1C[C@H](C(=O)NC2CCCC2)[C@@H]2CCO[C@@H]2C1`, the INHIBITION is recorded as 1.73%.

`Cc1nc2cc(C3CCN(Cc4cccc(F)c4F)C3)nn2c(O)c1C.O=C(O)CC(O)(CC(=O)O)C(=O)O` (stereo not drawn): the INHIBITION is 59.6%.

For `CCNC(=O)C1(Cc2ccc(-c3ccccc3)cc2)CCCNC1` (stereo not drawn), the INHIBITION is reported as 27.7%.

For `CN1CCN(c2ccccc2CNC(=O)CSC(F)(F)F)CC1`, the INHIBITION is 67.3%.

Consider `CCC[C@@H]1CN(C(=O)c2ccccc2-c2ccccc2)C[C@H]1N(C)C`, for which the INHIBITION is reported as 22.2%.

As for `O=S(=O)(c1cccs1)N1CC[C@@H](O)[C@@H]1Cc1ccncc1`, the INHIBITION turned out to be -17%.

In the case of `CN1CCN(c2ccc3ccc(C(=O)N4CCCO4)cn23)CC1`, the INHIBITION turned out to be 6.88%.

Regarding `CC1=NN(CC(=O)N2CC[C@@H]3[C@@H](CCC(=O)N3CC(C)C)C2)CC1`, the INHIBITION is recorded as -127%.

With `O=C(C1=COCCO1)N1CC(Oc2nc3c(C(F)(F)F)cccc3s2)C1`, the INHIBITION was -41.7%.

For the molecule `CCC(CC)C(=O)Nc1ccc2oc(=O)n(CCN(C)C)c2c1`, the INHIBITION worked out at 25.5%.

Take `Cc1cccc(C(=O)N2C[C@@H](OCc3cccnc3)[C@H]3OCCC[C@@H]32)n1`: the INHIBITION is -103%.

Regarding `Cn1ccnc1CN1CCC2(COCCN(Cc3ccsc3)C2)C1` (stereo not drawn), the INHIBITION came to 52%.

Consider `CC(C)c1ccc(CN2CCC(CNS(=O)(=O)C3CC3)C2)cc1` (stereo not drawn), for which the INHIBITION came out at 59.4%.

With `Cn1nccc1-c1nc2c(cc1C(=O)O)CCN(C(=O)C1CC1)CC2`, the INHIBITION is -73.9%.

`COc1cc(-c2cccc3c2OC(CN)C3)ccc1O` (stereo not drawn): the INHIBITION is reported as 38%.
